KB-V1 MDR tox – kills drug-selected multidrug resistant KB-V1 cells; KB-V1 MDR cells viability, CellTiter-Glo, 72 h; Potency, µM (series often up to 46.1 µM), usual class: cytotoxic; 400,000 compounds, 3.4% hits; further: nearly all actives have a fitted effect of over 60% in size
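KB-V1, DMEM (no phenol red) + 10% FBS; cpd pin-transferred, titration series; 72 h, 37 degrees C; CellTiter-Glo, luminescence. Data normalized, curve-fit.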
MCF10A rerep – DNA re-replication induction in MCF 10a cells. MCF 10A DNA re-replication, Hoechst nuclear intensity, 48 h. Potency, µM (titrated, usually from 46.1 µM), actives largely listed as activators. 350,000 compounds, 2.9% hits. AID 624296; further: nearly all actives have a fitted effect of over 50% in size
SW480 rerep – DNA re-replication induction in SW480 cells; SW480 DNA re-replication, Hoechst DNA content imaging, 48 h; Potency, µM (titrated, usually from 46.1 µM), actives largely listed as activators; 340,000 compounds, 1.8% hits; AID 624297; further: nearly all actives have a fitted effect of over 55% in size
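SW480 cells exposed to compounds for 48 hr at 37 C, 5% CO2, then Hoechst-stained 40 min. Nuclear DNA content imaged by fluorescence scanning (405 nm excitation, 500-530 nm emission); re-replication scored as increased high-intensity nuclei.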
IL-1B inflam inh – inflammasome signaling inhibition, IL-1 beta readout; THP-1 LPS/ATP IL-1B secretion, AlphaLISA, 16 h; stronger effect = lower value; activity change, % at 57.5 µM; 360,000 compounds, 4.7% hits; in the data active means activity change below about -50%; inconclusive means mostly about -30% to -49%
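Secreted IL-1B measured by AlphaLISA bead assay after 16 h compound exposure of THP-1 cells; compounds (final up to 57.5 uM) added 1 h before LPS (250 ng/mL) and ATP (1.25 mM) stimulation; lower signal means less secretion.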
KB-3-1 tox – kills parental KB-3-1 adenocarcinoma cells; KB-3-1 viability, CellTiter-Glo ATP luminescence, 72 h; Potency, µM (doses to about 46.1 µM), usual class: cytotoxic; 400,000 compounds, 1.4% hits; further: nearly all actives have a fitted effect of over 60% in size
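Here the drug-naive KB-3-1 line serves as comparator for MDR sub-line selectivity; cells received compound titrations, 72 h at 37 °C, then CellTiter-Glo readout.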
Numbers stand for hits; - = inactive; ? = inconclusive; . = not tested or not shown. An excerpt weighted towards active compounds, which were near 9.9% of everything screened. Unless noted, the call rests on the fitted dose curve; in most records, active means well fitted curve in the direction sought with a large enough effect; inconclusive means small, poorly fitted or top-dose-only effect, or another doubt; inactive means no such curve, though single readings can be large; an effect the other way counts as inactive or inconclusive.

SMILES	KB-V1 MDR tox	MCF10A rerep	SW480 rerep	IL-1B inflam inh	KB-3-1 tox
COc1ccc(C(=O)OCC(=O)NCc2ccc3c(c2)OCO3)cc1S(=O)(=O)N1CCOCC1	-	-	-	-	-
CCCCCCC1CC(CSc2ncn[nH]2)OC1=O (stereo unspecified)	-	-	-	-	-
O=C(NNC(=O)c1cc(-c2cccnc2)nc2ccccc12)Nc1ccc(Cl)cc1	-	?	-	-96.4	?
CCCCn1c(-c2csc3c2CCC(C)C3)n[nH]c1=S (stereo unspecified)	15µM	-	-	-	21µM
CCN(CC)S(=O)(=O)c1cc(NC(=O)COc2ccc(C#N)cc2OC)ccc1C	?	-	.	-	-
N#Cc1ccccc1S(=O)(=O)c1ccccc1C(=O)Nc1ccccc1	-	-	-	-	-
CN(CC(=O)NC(=O)Nc1ccccc1F)Cc1ccccc1F	.	?	-	-	.
COc1ccccc1C(=O)Nc1ccc2c(c1)CCCN2C(=O)c1cccs1	-	?	-	?	?
C#CCn1c(C2CC(=O)N(c3ccc(OC)cc3)C2)nc2ccccc21 (stereo unspecified)	-	.	.	.	-
Cc1nnc(NC(=O)c2ccc3c(c2)C(=O)N(CC2CCCO2)C3=O)s1 (stereo unspecified)	-	12µM	?	-	-
CCOC(=O)c1cc(-c2ccc(C)cc2)nn1Cc1ccccc1	-	.	.	.	-
c1ccc(C2=NC(c3ccccc3)N=C(c3ccccc3)N2)cc1	-	-	-	-	-
O=C(NC1CC1)C1CCCN1S(=O)(=O)c1ccc2ccccc2c1 (stereo unspecified)	?	-	?	-	16µM
CCOC(=O)c1c(C)oc(=O)c(CC)c1O	-	.	.	-	-
Cc1cc(N(C)Cc2ccccc2)nc2cc(O)ccc12	-	-	-	-56	-
CC(=O)Nc1cccc(NC(=O)Cn2cnc3c(oc4ccccc43)c2=O)c1	-	.	.	.	-
Cc1ccc(CN(C(=O)c2cc3ccccc3oc2=O)C2CCS(=O)(=O)C2)cc1 (stereo unspecified)	14.6µM	-	-	-	-
COc1ccccc1OCCn1cc(/C=C(\C#N)C(=O)NCc2ccco2)c2ccccc21	3.66µM	-	-	-	-
CCN(CC)CCOC(=O)c1ccc(N/C=C(/C#N)c2nc(-c3ccc4c(c3)OCO4)cs2)cc1	-	18µM	?	-	-
CC(C)(C)c1ccc(C(=O)N2CCC(=O)N([C@H](COCc3ccccc3)Cc3ccccc3)CC2)cc1	-	.	.	?	-
CCOc1ccccc1NC(=O)/C=C/C(N)=O	-	-	-	-102.6	-
Cc1ccc2c(c1)c1c3n2CCN=C3CCC1	15µM	-	-	-96	?
Cc1cc2[nH]c3c4ccccc4nc(C)c3c2cc1C	?	-	-	-112.4	10.3µM
O=C(Nc1cccc([N+](=O)[O-])c1)N1CCCCCC1	-	-	?	-	-
CCOC(=O)C1=C(CSc2nc(CC)c(C)cc2C#N)OC(N)=C(C#N)C1c1ccccc1 (stereo unspecified)	-	?	-	-	-
SMILES	KB-V1 MDR tox	MCF10A rerep	SW480 rerep	IL-1B inflam inh	KB-3-1 tox
Cc1cc(O)cc2c1C1CCC3(C)C(O)CCC3C1C=C2 (stereo unspecified)	?	?	?	-	?
CCCc1c(-c2ccc(Cl)cc2)ncn1CCc1ccccc1OC	18µM	.	.	-93	?
CC(NC(=O)C(=O)NN=C1CCCCCCCCCCC1)c1ccccc1 (stereo unspecified)	-	-	-	-	-
CCOC(=O)CSc1nnc2c3ccccc3n(CC)c2n1	-	?	-	-	-
Cc1cccc(C)c1NC(=O)C(CCc1ccccc1)n1c(=O)c(-c2cc3ccccc3[nH]2)nc2ccccc21 (stereo unspecified)	21µM	.	.	-	?
CCOc1ccc(N(CC(=O)Nc2ccc3c(c2)OCO3)S(=O)(=O)c2ccccc2)cc1	-	.	.	.	-
Cc1ccccc1N1C(=O)C(Oc2ccc(Cl)cc2)C1CNCCCOC(C)C (stereo unspecified)	-	-	-	-91	-
COCCNC(=O)c1cccc(OC2CCN(Cc3ccc(OC(F)F)cc3)CC2)c1	?	-	-	-	-
Cc1occc1C(=O)N1CCCC(N2CCN(c3ccccc3F)CC2)C1 (stereo unspecified)	-	-	-	-	-
Cc1ccc(NC(=O)CN2c3cccc4cccc(c34)S2(=O)=O)cc1S(=O)(=O)N1CCOCC1	3.7µM	-	?	-	?
CCn1c(SCC(=O)Nc2c(C)cccc2C)nnc1-c1nonc1NC(C)=O	-	.	.	.	-
CCC(=O)N1CCN(c2ccccc2NC(=O)c2ccc([N+](=O)[O-])o2)CC1	?	-	?	-55	?
CCOc1ccc(N(Cc2ccc(C(=O)O)cc2)S(=O)(=O)c2ccc(C)cc2)cc1	?	3.7µM	?	-	?
Cc1ccc(NC(=O)COc2cccc(Oc3ccccc3)c2)cc1S(=O)(=O)N1CCOCC1	12µM	-	-	-	16µM
Cc1ccc(S(=O)(=O)N2CCCCC2CCNC(=O)C(=O)NCC2CCCO2)cc1 (stereo unspecified)	5.8µM	-	-	?	-
O=C(c1cccs1)N1CCN(Cc2cccc([N+](=O)[O-])c2)CC1	-	-	-	-53	-
C#CCOc1nc(C)cc(C)c1S(=O)(=O)c1ccccc1C	-	-	-	-56	-
COc1ccc(OC)c(CCNC(=O)CS(=O)(=O)Cc2nc(-c3cccc(Cl)c3)oc2C)c1	-	.	.	.	?
O=C(NCCCN1CCCCCC1)c1ccc2c(c1)NC(=O)C(N1CCOCC1)S2 (stereo unspecified)	?	-	-	-	-
COc1ccc(CCNC(=O)c2cc3c(=O)n4ccccc4nc3n(CC3CCCO3)c2=N)cc1 (stereo unspecified)	-	?	-	-	-
O=S(=O)(c1ccc(Br)c2nsnc12)N1CCOCC1	-	21µM	?	-54	-
Cc1cc(C)cc(N2CC(c3nc(-c4ccccc4C)no3)CC2=O)c1 (stereo unspecified)	-	.	.	.	-
COc1ccc(C2=Nn3c(C)nnc3SC2)cc1	-	-	-	-	-
CC1CC(=O)N(CC(=O)NCc2ccco2)c2ccccc2S1 (stereo unspecified)	-	-	-	-	-
COc1ccc(NC(=O)CCc2c(C)nc3c(c2C)c(=O)n(C)c(=O)n3C)cc1OC	-	.	.	.	-
COc1ccc(-n2c(=S)[nH]c3cc(C(=O)N4CCN(c5ccccc5)CC4)ccc3c2=O)c(OC)c1	?	-	-	-	-
COC(=O)c1ccc(CC(=O)c2nc3ccccc3s2)cc1	-	-	-	-	-
FC(F)(F)c1ccc(Cl)c(N/N=C/c2ccc(N3CCOCC3)s2)c1	-	?	?	-	-
CCCCCCCCCCCCCCCC[n+]1ccc(CC(O)c2c(C)[nH]c3ccccc23)c2ccccc21 (stereo unspecified)	16µM	.	.	.	16µM
CC(C)(C)CC(=O)NC(=S)NCCc1ccccc1	-	?	10.3µM	-	-
